Here are results for 52 compounds from PubChem BioAssay AID624330 (Southern Research Specialized Biocontainment Screening …, 2012).

Among all 340,000 compounds or so, about 2,100 (0.62%) were called active.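 The calls were made as follows: active = first-screen hits whose inhibition reached a set limit at any dose in the follow-up dose series; inconclusive = inhibition above the set first-screen limit but never retested; inactive = the rest.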 Not all results are given here. Measured potencies and affinities stand elsewhere.

Sequence of Rac GTPase-activating protein 1 (Homo sapiens) (Q9H0H5 whole entry, looked up): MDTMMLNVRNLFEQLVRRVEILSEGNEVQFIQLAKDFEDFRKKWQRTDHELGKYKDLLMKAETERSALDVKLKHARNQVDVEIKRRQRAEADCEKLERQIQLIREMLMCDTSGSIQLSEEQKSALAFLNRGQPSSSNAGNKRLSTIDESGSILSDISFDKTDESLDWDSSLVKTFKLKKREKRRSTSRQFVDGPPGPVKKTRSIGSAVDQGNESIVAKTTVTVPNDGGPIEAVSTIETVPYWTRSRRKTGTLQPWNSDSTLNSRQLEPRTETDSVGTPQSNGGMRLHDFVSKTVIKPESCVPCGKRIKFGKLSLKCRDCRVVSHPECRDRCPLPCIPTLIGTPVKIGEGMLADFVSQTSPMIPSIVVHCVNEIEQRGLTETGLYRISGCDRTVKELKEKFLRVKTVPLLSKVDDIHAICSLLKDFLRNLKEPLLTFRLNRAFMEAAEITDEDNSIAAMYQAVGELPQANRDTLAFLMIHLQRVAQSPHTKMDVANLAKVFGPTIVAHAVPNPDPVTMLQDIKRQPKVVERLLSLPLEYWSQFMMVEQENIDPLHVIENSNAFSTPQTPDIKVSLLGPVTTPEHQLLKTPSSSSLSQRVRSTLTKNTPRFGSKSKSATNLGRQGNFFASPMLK

The experiment has as its target Rac GTPase-activating protein 1 (Homo sapiens) (UniProt Q9H0H5). Kind of experiment: blockers of MgcRacGAP-driven Rac1 GTP hydrolysis – biochemical, ADP Hunter fluorescence, primary and confirmatory, confirmation (AID 624330).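 Also: fluorescence reports GDP produced by GAP-driven GTP hydrolysis.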 Particulars: MgcRacGAP-stimulated Rac1 GTP hydrolysis, at 30 µM, active compounds read high, GST-tagged Rac1 F28L mutant substrate.
What is called inhibition is the change of the read-out against control, counted positive when it falls. Turning to `CCC(=O)Nc1ccc(NC(=O)CSc2nnnn2CC)cc1C`, the inhibition is 6.52% (inactive).

Consider `CCOC(=O)COc1ccc(S(=O)(=O)N2CCN(c3ccccc3)CC2)cc1`, for which the inhibition is 8.59% (inactive).

Turning to `O=C(CSc1nnc(-c2ccccc2)c(-c2ccccc2)n1)Nc1ccc(Br)cn1`, the inhibition was 4.25% (inactive).

Take `Cn1c(=O)[nH]c(=O)c2c1nc(Br)n2C/C=N/Nc1ccccc1`: the inhibition was 3.62% (inactive).

For `COc1ccc(N(CC(=O)Nc2ccc3c(c2)OCCO3)S(=O)(=O)c2cccnc2)cc1`, the inhibition was -11.8% (inactive).

`CC(=O)c1ccc(S(=O)(=O)NCCC(=O)NCCc2c[nH]c3ccccc23)cc1`: the inhibition was 3.35% (inactive).

On to `CCCCOC(=O)C1=C(C)Nc2ncnn2C1c1ccc(OC)c(OC)c1OC` (configuration not stated), for which the inhibition is 0.42% (inactive).

Consider `O=C(CN1CCCCCC1)Nc1ccc(Br)cc1`, for which the inhibition is 5.51% (inactive).

Turning to `COc1ccccc1N1CCN(Cc2cc3c(cc2Br)OCCO3)CC1`, the inhibition is 2.26% (inactive).

For `COc1ccc(N2CCN(Cc3cc4c(cc3Br)OCCO4)CC2)cc1`, the inhibition is 4.68% (inactive).

Consider `O=C(CNCC1CCCO1)Nc1ccccc1N1CCOCC1` (configuration not stated), for which the inhibition was 22% (inactive).

`O=C(CN1CCCCC1)Nc1ccccc1`: the inhibition was -4.92% (inactive).

Turning to `O=C(CNC1CCCCCC1)Nc1ccccc1N1CCCCC1`, the inhibition is 8.73% (inactive).

`Cc1ccc(NC(=O)c2cnccn2)cc1S(=O)(=O)N1CCCCCC1`: the inhibition is 6.35% (inactive).

Take `COc1ccc(-c2nc(NC3=NCCCCC3)sc2C)cc1`: the inhibition is 6.19% (inactive).

As to `CCCNC(=O)c1onc(CSc2ccc(Cl)cc2)c1C(=O)NCC1CC1`, the inhibition is 7.59% (inactive).

As for `COC(=O)c1ccc(NC(=O)c2cn(-c3ccccc3)nc2-c2ccncc2)cc1`, the inhibition was -0.99% (inactive).

On to `CN(C)c1ccc2c3c(ccc(N(C)C)c13)COC2`, for which the inhibition was -1.08% (inactive).

As to `CN=Cc1nc(-c2ccccc2)oc1O`, the inhibition is 10.2% (inactive).

As to `CC(C)(C)N=Cc1cc(-c2ccccc2)sc1O`, the inhibition was 7.65% (inactive).

`CCCn1c(N2CCN(C(=O)N3CCCCC3)CC2)nc2ccccc21`: the inhibition was -9.24% (inactive).

Turning to `C#CCOCCOCCOCCNc1nc(N2CCN(C(=O)[C@H](CCC(=O)O)n3cc(CN)nn3)CC2)nc(N2CCN(C(=O)[C@H](CCCCN)n3cc([C@@H](N)CC(N)=O)nn3)CC2)n1`, the inhibition is 8.54% (inactive).

Take `C#CCOCCOCCOCCNc1nc(N2CCN(C(=O)CCCCCCCCCCNC(=O)[C@@H](CCSC)n3cc(CCO)nn3)CC2)nc(N2CCN(C(=O)CCCCCCCCCCNC(=O)[C@H](CCC(=O)O)n3cc(CCCCCN)nn3)CC2)n1`: the inhibition was 8.01% (inactive).

Turning to `C#CCOCCOCCOCCNc1nc(N2CCN(C(=O)[C@H](CCC(=O)O)n3cc([C@@H](N)CCCCN)nn3)CC2)nc(N2CCN(C(=O)[C@H](CCC(=O)O)n3cc([C@@H](N)CCCCN)nn3)CC2)n1`, the inhibition is 3.63% (inactive).

Consider `C#CCOCCOCCOCCNc1nc(N2CCN(C(=O)[C@H](CCCCN)n3cc(CN)nn3)CC2)nc(N2CCN(C(=O)[C@H](CCC(=O)O)n3cc(CN)nn3)CC2)n1`, for which the inhibition was 10.3% (inactive).

In the case of `C#CCOCCOCCOCCNc1nc(N2CCN(C(=O)C([C@@H](C)O)n3cc([C@@H](N)CCCCN)nn3)CC2)nc(N2CCN(C(=O)[C@H](CCCCN)n3cc([C@@H](N)CC(N)=O)nn3)CC2)n1` (some centres not stated), the inhibition is 30.2% (inactive).

For `C#CCOCCOCCOCCNc1nc(N2CCN(C(=O)CCCCCCCCCCNC(=O)[C@@H](CCSC)n3cc(CCO)nn3)CC2)nc(N2CCN(C(=O)CCCCCCCCCCNC(=O)[C@H](CCSC)n3cc(CCO)nn3)CC2)n1`, the inhibition was -2.72% (inactive).

`C#CCOCCOCCOCCNc1nc(N2CCN(C(=O)C([C@@H](C)O)n3cc([C@@H](N)CCCCN)nn3)CC2)nc(N2CCN(C(=O)C([C@@H](C)O)n3cc([C@@H](N)CCCCN)nn3)CC2)n1` (some centres not stated): the inhibition was 27.4% (inactive).

Consider `C#CCOCCOCCOCCNc1nc(N2CCOCC2)nc(N2CCN(C(=O)[C@H](CCCCN)n3cc(CN)nn3)CC2)n1`, for which the inhibition was 20.9% (inactive).

Turning to `COc1ccc(S(=O)(=O)N2CCN(c3ncccn3)CC2)cc1`, the inhibition was -2.15% (inactive).

On to `COc1ccc(NC(=O)c2ccc(N3CCCC3=O)cc2)cc1Cl`, for which the inhibition was -8.17% (inactive).

As to `Cc1ccc(SCC(=O)Nc2ccc(N3CCOCC3)cc2)cc1`, the inhibition was 9.38% (inactive).

Consider `Cc1ccc(Cn2ccc(NC(=O)c3noc4c3CCCC4)n2)cc1`, for which the inhibition is -0.93% (inactive).

Take `Cc1cc(C(F)(F)F)nn1Cc1n[nH]c(=S)n1Cc1ccccc1`: the inhibition was 8.02% (inactive).

For `CCC(O)CNC(=O)NC(=C(Cl)Cl)c1ccc(C)c(F)c1` (configuration not stated), the inhibition was -0.09% (inactive).

For the compound `O=C(N/N=C\c1cccc(Cl)c1)c1n[nH]c2c1CCCC2`, the inhibition is 2.96% (inactive).

For `CCOC(=O)CNC(=O)C(=O)c1c(O)[nH]c2ccccc12`, the inhibition was 15.3% (inactive).

As to `Cc1ccc2c(COC(=O)C34CC5CC(CC(C5)C3)C4)cc(=O)oc2c1`, the inhibition is 0.94% (inactive).

In the case of `Cc1ccc(NCC(=O)c2ccccc2)cc1Cl`, the inhibition is 3.37% (inactive).

`Cc1ccc(S(=O)(=O)NC(=O)Nc2ccc(F)c(F)c2)cc1`: the inhibition is 8.4% (inactive).

Regarding `COc1cc(NC(=O)NS(=O)(=O)c2ccc(C)cc2)cc(OC)c1`, the inhibition is 4.34% (inactive).

As for `COc1ccc(N2CCN(CC(=O)c3c[nH]c4ccccc34)CC2)cc1`, the inhibition was -4.34% (inactive).

`CNC(=O)CSc1nc2sccc2c(=O)n1-c1ccccc1`: the inhibition was 4.24% (inactive).

In the case of `Cc1nnc(SCC(=O)Nc2nccs2)s1`, the inhibition was 1.9% (inactive).

On to `COc1ccc(NC(=O)CSc2nc(N)c(C(=O)Nc3ccc(N(C)C)cc3)s2)cc1`, for which the inhibition was 16.4% (inactive).

Turning to `CN(C)c1ccc(NC(=O)c2sc(SCC(=O)Nc3ccc(Br)cc3)nc2N)cc1`, the inhibition was 10.8% (inactive).

Turning to `CCN(CC)C(=O)CSc1nc(N)c(C(=O)Nc2ccc(OC)cc2)s1`, the inhibition was 14% (inactive).

For the compound `Cc1cc(C)cc(OCC(=O)OCC(=O)NC2CC2)c1`, the inhibition was -3.46% (inactive).

`CC(C)C(O)(C#CCN1CCCCC1)c1ccccc1` (configuration not stated): the inhibition was -1.57% (inactive).

As for `Cc1ccc(NC(=O)CSCC(=O)Nc2nnc(C3CC3)s2)cc1`, the inhibition is 7.27% (inactive).

Regarding `CCOC(=O)c1c(C)n(-c2ccc(C)cc2)c2ccc(OCC(O)CN3CCN(C)CC3)cc12` (configuration not stated), the inhibition was 5.99% (inactive).

Take `CCOC(=O)c1c(C)n(-c2ccc(C)cc2)c2ccc(OCC(O)CNCCCO)cc12` (configuration not stated): the inhibition was 14.9% (inactive).
